# Reference: PubChem BioAssay AID2284363 (EPA ToxCast)
# Activity calls are given as the source filed them. How the source made its calls: active means hit-call score of the fitted dose curve at least 0.9, where 1 is the maximum; inactive means score below 0.9.
# Target: Nuclear factor erythroid 2-related factor 2 (Homo sapiens) (UniProt Q16236)
# Test: ERF_US_NR_hNFE2L2: Eurofins (ERF) Cell Based Nuclear Translocation LeadHunter Assay for human Transcription Factor Keap1-Nrf2 Agonism
# Protocol: ERF_US_NR_hNFE2L2 is a cell-based, single-readout assay that uses extracted gene-proteins in a cell-line assay. Measurements were taken 6 hours after chemical dosing in a 384-well plate. See Keap1-Nrf2 Human Transcription Factor Cell Based Agonist Nuclear Translocation Assay, DiscoverX.ERF_US_NR_hNFE2L2 is an assay component calculated from the ERF_US_NR_hNFE2L2 assay. It is designed to measure protein fragment complementation using a type of binding reporter as detected by chemiluminescence with fluorimetry technology.Data from the assay component ERF_US_NR_hNFE2L2 was analyzed at the assay endpoint, ERF_US_NR_hNFE2L2, in the positive analysis fitting direction relative to DMSO as the negative control and baseline of activity. Using a type of binding reporter, gain-of-signal activity can be used to understand changes in binding as they relate to gene NFE2L2. To generalize the intended target to other relatable targets, this assay endpoint is annotated to the dna binding intended target family, where the subfamily is basic leucine zipper.
# Cells were seeded in a total volume of 20 uL into white walled, 384-well microplates and incubated at 37C overnight prior to testing.For agonist determination, cells were incubated with sample to induce response. Intermediate dilution of sample stocks was performed to generate 5X sample in assay buffer. 5 uL of 5X sample was added to cells and incubated at room temperature for 6 hours. Final assay vehicle concentration was 1%. The results are expressed as a percent efficacy relative to the maximum response of the control ligand.
# Nuclear factor erythroid 2-related factor 2 (Homo sapiens), sequence (Q16236 whole entry, looked up): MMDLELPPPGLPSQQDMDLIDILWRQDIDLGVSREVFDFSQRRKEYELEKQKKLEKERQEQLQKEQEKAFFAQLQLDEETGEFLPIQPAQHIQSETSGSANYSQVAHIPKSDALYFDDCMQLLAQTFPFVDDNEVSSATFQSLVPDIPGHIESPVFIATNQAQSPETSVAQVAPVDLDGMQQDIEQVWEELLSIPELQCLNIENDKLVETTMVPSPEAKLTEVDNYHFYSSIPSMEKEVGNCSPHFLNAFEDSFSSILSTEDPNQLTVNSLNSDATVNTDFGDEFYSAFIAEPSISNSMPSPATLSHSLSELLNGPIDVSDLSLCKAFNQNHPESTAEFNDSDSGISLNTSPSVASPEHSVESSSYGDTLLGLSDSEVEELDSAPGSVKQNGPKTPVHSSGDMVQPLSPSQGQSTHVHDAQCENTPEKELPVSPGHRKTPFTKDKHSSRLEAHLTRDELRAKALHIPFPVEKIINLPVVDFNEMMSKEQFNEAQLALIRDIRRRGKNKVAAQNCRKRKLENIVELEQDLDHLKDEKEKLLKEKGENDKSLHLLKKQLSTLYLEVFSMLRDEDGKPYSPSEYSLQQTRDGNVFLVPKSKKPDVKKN
Structure (SMILES),outcome,AC50
O=C(O)C(F)(F)C(F)(F)C(F)(F)F,inactive,–
O=C(O)CCC(F)(F)C(F)(F)C(F)(F)C(F)(F)C(F)(F)F,inactive,–
OCCC(F)(F)C(F)(F)C(F)(F)C(F)(F)C(F)(F)C(F)(F)C(F)(F)C(F)(F)F,–,1.94 µM (active)
O=C(O)C(F)(F)C(F)(F)C(F)(F)C(F)(F)C(F)(F)C(F)(F)C(F)(F)C(F)(F)Cl,inactive,–
